p47phox inh – p47phox (human) inhibition; P14598; p47phox/p22phox peptide binding, fluorescence polarization, 2 h; inhibition, % at 24.7 µM; 220,000 tested, 0.53% active;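 further: 0% = p47phox with labelled peptide and 100% = labelled peptide alone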
14-3-3 Bad PPI – disrupts binding of bovine 14-3-3 zeta to phospho-Bad peptide | P63103 | TR-FRET 14-3-3zeta/Dy647-pBad peptide displacement, 1 h | inhibition, % at 21.7 µM | 220,000 tested, 0.71% active | AID 781;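 active means inhibition above about 70%, limit read from the data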;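 further: 0% = full 14-3-3 plus peptide FRET controls and 100% = background without 14-3-3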
Target sequence (P63103 whole entry, looked up): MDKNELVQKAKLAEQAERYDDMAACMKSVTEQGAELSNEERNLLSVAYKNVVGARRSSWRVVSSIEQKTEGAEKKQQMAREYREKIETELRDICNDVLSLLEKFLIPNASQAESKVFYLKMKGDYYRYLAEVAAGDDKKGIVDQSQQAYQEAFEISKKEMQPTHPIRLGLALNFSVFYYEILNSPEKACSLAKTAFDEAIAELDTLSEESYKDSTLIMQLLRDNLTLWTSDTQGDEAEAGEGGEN
SUMO HTRF inh – inhibitors of human SUMOylation (UBC9). P63279. HTRF SUMOylation assay, SAE1/SAE2 + UBC9, in vitro. inhibition, % at 35 µM. 290,000 tested, 0.36% active. AID 2006; in the data active means inhibition above about 50%, passing the limit was not always enough; inconclusive means no clear call, values can overlap the other calls
Target sequence (P63279 whole entry, looked up): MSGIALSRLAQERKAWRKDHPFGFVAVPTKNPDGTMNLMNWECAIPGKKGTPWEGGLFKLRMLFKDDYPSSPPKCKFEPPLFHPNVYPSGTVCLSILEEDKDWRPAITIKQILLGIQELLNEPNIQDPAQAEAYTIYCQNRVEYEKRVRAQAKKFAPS
eIF4E 4G PPI – blocks eIF4E binding to eIF4G; P63073+Q04637; TR-FRET eIF4E-eIF4GI(517-606) binding, 2 h; inhibition, % at 21.7 µM; 220,000 tested, 0.37% active; AID 782;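 further: 0% = full FRET control wells and 100% = background wells lacking eIF4GI fragment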
The depositor's hits bear a star; ? = inconclusive; nt = no result given; [ ] = remark or other dose. An excerpt weighted towards active compounds, which were near 1.3% of everything screened.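 How the source made its calls, unless noted: active means inhibition above about 30% (limit read from the data); inactive means the rest.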

SMILES	p47phox inh	14-3-3 Bad PPI	SUMO HTRF inh	eIF4E 4G PPI
CCn1nc(C)c(NC(=O)/C=C/c2ccc(OC)c(COc3ccc(Cl)cc3Br)c2)c1C	71*	77*	38	15
CC1(C)Cc2c(c(-c3ccco3)nc3sc4c(NCCN5CCOCC5)ncnc4c23)CO1	-33	-13	29	-2
COc1ccc(-c2cnnc(N/N=C/c3ccc(-c4ccc([N+](=O)[O-])cc4)o3)n2)cc1	60*	94*	9	31*
COc1cccc(Nc2ccccc2C(=O)O)c1	3	6	-14	1
O=C1NC(=S)S/C1=C\c1cc2ccccc2nc1N1CCCCC1	-47	9	55*	3
CCN1CCN(CCNC(=O)c2ccc(/C=C3/Sc4ccccc4N(Cc4ccccc4C)C3=O)cc2)CC1	104*	70*	2	28
CCC(OC(=O)c1cccs1)C(=O)NC1CCCCC1 (configuration not stated)	-8	6	1	-5
COc1ccc(-n2c(SCC#N)nc3c(sc(=S)n3-c3ccccc3)c2=O)c(OC)c1	nt	nt	2	nt
O=C(c1ccc2nc(-c3ccco3)c(-c3ccco3)nc2c1)N1CCN(c2ccccc2)CC1	-24	14	73*	-19
C#Cc1ccc([C@@H]2C=C(C(=O)NC3CC3)O[C@H](OCCCCO)C2)cc1	-14	-4	20	97*
CCOc1ccc(C2C=C(c3ccccc3)Nc3ncnn32)cc1 (configuration not stated)	-10	nt	52*	nt
CC(C)n1nc(C(=O)Nc2cccc(S(=O)(=O)NCc3ccco3)c2)c2ccccc2c1=O	-33	1	2	-12
CC(=O)NC(c1ccccc1)c1cc(Cl)c2cccnc2c1O (configuration not stated)	nt	nt	11	nt
Cc1cccc(N2CCN(C(=O)c3c(-c4ccccc4Cl)noc3C)CC2)c1C	nt	nt	-2	nt
COc1ccc(-n2c(SCC3CNC(=O)O3)nnc2-c2ccc(Cl)cc2)cc1 (configuration not stated)	3	-12	6	2
CC(=O)N(\C=C/C=C/C=C1\Sc2ccccc2C1=O)c1ccccc1	-12	-20	69*	-2
CCOC(=O)c1ccc(-c2ccc(/C=N/NC(=O)CN(c3cccc(C)c3)S(C)(=O)=O)o2)cc1	31*	15	16	2
Cc1cc(=O)oc2cc(OCc3ccc(C(=O)OCC(=O)Nc4ccc(N(C)C)cc4)cc3)ccc12	11	79*	nt	16
CCc1nc(NCc2ccco2)c2oc3ccccc3c2n1	-28	81*	2	-8
O=C(NCc1ccccc1)c1ccc(CS(=O)Cc2ccc(Cl)cc2)o1 (configuration not stated)	nt	nt	-6	nt
Cc1cccc(N)c1-c1c(C)cccc1N	-3	2	3	2
O=C(Nc1cc([N+](=O)[O-])ccc1F)c1cccs1	75*	-11	-3	12
COc1cc(/C=C2\SC(=O)N(Cc3ccc(Cl)cc3)C2=O)cc([N+](=O)[O-])c1O	-5	96*	26	61*
CC(=O)NS(=O)(=O)c1ccc(NC(=O)c2ccc3c(c2)C(=O)N(CCC(C)C)C3=O)cc1	59*	0	10	17
COc1cc(CN2CCN(c3cccc(C)c3C)CC2)cc(OC)c1O	1	7	35	-3
SMILES	p47phox inh	14-3-3 Bad PPI	SUMO HTRF inh	eIF4E 4G PPI
O=C(Nc1nc(-c2ccco2)c(-c2ccco2)s1)C1CC(=O)N(c2ccc3c(c2)OCCO3)C1 (configuration not stated)	-69	-11	83*	-17
NC(=O)C1CCN(C(=O)COc2ccc3ccccc3c2)CC1	3	-5	16	-5
Cc1cc(N2CCC(C)CC2)c(F)cc1[N+](=O)[O-]	-3	3	-8	3
COc1cc(OC)c(OC)cc1/C=C1\Oc2cc(OCC(=O)N3Cc4ccccc4C[C@H]3C(=O)O)ccc2C1=O	nt	nt	25	nt
Oc1ccc(/C=N/NC(=S)Nc2cccnc2)c(O)c1O	-42	72*	?	58*
O=C(Nc1nnc(C23CC4CC(CC(C4)C2)C3)s1)c1ccc(N2C(=O)CCC2=O)cc1	-10	15	12	62*[fluorescence artefact?]
Cc1[nH]n(-c2ccccc2)c(=O)c1C(c1cccc([N+](=O)[O-])c1O)c1c(C)[nH]n(-c2ccccc2)c1=O	-5	0	62*	-25
Oc1cccc(/C=N/NC(=S)Nc2cccnc2)c1O	-8	-7	-10	5
CC(C)C(C(=O)O)N1C(=O)/C(=C/c2cccn2C)SC1=S (configuration not stated)	-14	2	-2	13
CCCCNC1c2ccccc2C(=O)N1Cc1ccccc1 (configuration not stated)	nt	nt	3	nt
CC(C)n1cnc2cc(NCc3ccco3)ccc21	10	70*	22	-2
CCn1c(NC(C)=O)c(-c2ccccc2Cl)c(=O)c2ccccc21	nt	nt	14	nt
O=c1oc2c3c4c(cc2s1)CCCN4CCC3	1	-11	78*	13
CCCCCCCC[n+]1cccc(C(=O)N(CC)CC)c1	0	8	14	0
Cc1onc(-c2ccccc2)c1C(=O)N1CCN(C)CC1	-1	1	-1	6
